From PubChem BioAssay (EPA / NIEHS) come the findings set out here.

Active and inactive are the calls of the source. The calls were made as follows: active = hit-call score of the fitted dose curve at least 0.9, where 1 is the maximum; inactive = score below 0.9.

The AC50 is the concentration giving half of the maximal activity seen.

The nature of the assay: ATG_PPRE_CIS: Attagene CIS-FACTORIAL HepG2 Assay for human Peroxisome Proliferator-activated Response Element (PPRE) (AID 2282958). The settings on record: HepG2 PPRE cis-element reporter, Attagene transcription factor profiling; actives raise or lower the signal. In short, it runs like this: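 In this cell-based multiplex, a PPRE cis element drives a reporter sequence in transiently transfected HepG2 cells. Following 24 h treatment, labeled cDNA amplicons are sized and quantified by capillary electrophoresis, with DMSO defining baseline.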
For `NC(=O)C(F)(F)C(F)(F)C(F)(F)C(F)(F)F`, the molecule was classed as inactive.

As to `O=P(O)(O)OCCC(F)(F)C(F)(F)C(F)(F)C(F)(F)C(F)(F)C(F)(F)F`, the molecule was called inactive.

For the molecule `CC(=O)Nc1ccc(N=Nc2cc(C)ccc2O)cc1`, the AC50 is 39.6 µM (active).

With `CCCCCCC(C)OC(=O)CCCCC(=O)OC(C)CCCCCC` (centres undefined), the molecule was called inactive.

Consider `CC(Cc1ccc(O)c(O)c1)C(C)Cc1ccc(O)c(O)c1` (centres undefined), for which the result was inactive.

For the molecule `FC(F)(F)C(F)(F)C(F)(F)C(F)(F)C(F)(F)C(F)(F)C(F)(F)C(F)(F)CCS`, the molecule was classed as inactive.

For the molecule `FC(F)(Br)C(F)(F)C(F)(F)C(F)(F)C(F)(F)C(F)(F)Br`, the outcome was inactive.

As for `OCC(F)(F)C(F)(F)C(F)(F)C(F)(F)C(F)(F)C(F)F`, the outcome was inactive.

Regarding `COC(=O)CCC(F)(F)C(F)(F)C(F)(F)C(F)(F)F`, the result was inactive.

Regarding `FC(F)(F)C(F)(F)C(F)(F)N(C(F)(F)C(F)(F)C(F)(F)F)C(F)(F)C(F)(F)C(F)(F)F`, the outcome was inactive.

Regarding `FC(F)(F)C(F)(F)C(F)(F)C(F)(F)C(F)(F)C(F)(F)C(F)(F)C(F)(F)F`, the outcome was inactive.

On to `c1ccc(-c2ccccc2-c2ccccc2)cc1`, for which the molecule was called inactive.

In the case of `CCO[Si](CCC(F)(F)C(F)(F)C(F)(F)C(F)(F)C(F)(F)C(F)(F)F)(OCC)OCC`, the molecule was called inactive.

`FC(F)(I)C(F)(F)C(F)(F)C(F)(F)I`: the outcome was inactive.

In the case of `CCCCCCCCC(F)(F)C(F)(F)C(F)(F)C(F)(F)C(F)(F)C(F)(F)F`, the result was inactive.

In the case of `FC(F)(F)C(F)(F)CNCC(F)(F)C(F)(F)F`, the result was inactive.

As to `CC/C=C\CCOC(=O)c1ccccc1`, the result was inactive.

Consider `O=S(=O)(OCCOC(F)(F)F)C(F)(F)F`, for which the outcome was inactive.

Turning to `O=S(=O)(O)c1ccc2ccccc2c1`, the molecule was called inactive.

As to `Cc1cccc(N(C)C)c1`, the molecule was classed as inactive.

Regarding `FC(F)(F)C(F)(F)C(F)(F)CI`, the molecule was classed as inactive.

Turning to `O=C(O)C(F)(OC(F)(F)C(F)(OC(F)(F)C(F)(OC(F)(F)C(F)(F)C(F)(F)F)C(F)(F)F)C(F)(F)F)C(F)(F)F` (centres undefined), the call was inactive.

`Nc1ccc(Oc2cccc(Oc3ccc(N)cc3)c2)cc1`: the AC50 was 89.5 µM (active).

Take `FC(F)(F)C(F)(F)C(F)(F)C(F)(F)C(F)(F)C(F)(F)CCS`: the molecule was classed as inactive.

In the case of `C=C(C)C(=O)OCC(F)(F)C(F)(F)C(F)(F)F`, the molecule was classed as inactive.

In the case of `COC(OC(C)=O)c1ccccc1` (centres undefined), the molecule was called inactive.

For `FC(F)(F)C(F)(F)C(F)(F)C(F)(F)C(F)(F)CCI`, the call was inactive.

As to `Nc1ccc([N+](=O)[O-])cc1O`, the result was inactive.

`C#C[C@]1(O)CC[C@H]2[C@@H]3CCc4cc(OC)ccc4[C@H]3CC[C@@]21C`: the call was inactive.

As to `CC(C)=CCCC(C)CCOC(=O)C(C)C` (centres undefined), the molecule was called inactive.

As for `OCC(F)(F)C(F)(F)C(F)(F)C(F)F`, the outcome was inactive.

In the case of `CC(CCl)OP(=O)(OC(C)CCl)OC(C)CCl` (centres undefined), the outcome was inactive.

Consider `CC(C)OC(=O)c1ccccc1C(=O)OC(C)C`, for which the call was inactive.

Regarding `FC(F)(F)C(F)(F)C(F)(F)C(F)(F)C(F)(F)C(F)(F)CC1CO1` (centres undefined), the outcome was inactive.
